# Results published in article PMC5700166.
# Changes are numbered by the printed parent chain.
# Experiments:
# Assay in all cases: protein-binding microarray (PBM); PBM: ~300 nM protein, 6 mM HEPES pH 7.8, 80 mM KCl, 0.5 mM EDTA, 0.5 mM EGTA, 6% glycerol, 35 ng/ul poly-dIdC, 1% milk, 1 h, room temperature; Ap Aiptasia and Nv Nematostella (sea anemones) / Co Capsaspora / Aq Amphimedon (sponge) / Dm Drosophila / Hu human; RHD is the Rel homology domain; high values mean tight binding
# Settings in all cases: dsDNA, one strand shown
# GST-Ap-NF-kB RHD = molecular target: T1, GST-Ap-NF-kB RHD (Exaiptasia pallida (Aiptasia), UniProt A0A913YAJ5 2-422)
# T1 sequence: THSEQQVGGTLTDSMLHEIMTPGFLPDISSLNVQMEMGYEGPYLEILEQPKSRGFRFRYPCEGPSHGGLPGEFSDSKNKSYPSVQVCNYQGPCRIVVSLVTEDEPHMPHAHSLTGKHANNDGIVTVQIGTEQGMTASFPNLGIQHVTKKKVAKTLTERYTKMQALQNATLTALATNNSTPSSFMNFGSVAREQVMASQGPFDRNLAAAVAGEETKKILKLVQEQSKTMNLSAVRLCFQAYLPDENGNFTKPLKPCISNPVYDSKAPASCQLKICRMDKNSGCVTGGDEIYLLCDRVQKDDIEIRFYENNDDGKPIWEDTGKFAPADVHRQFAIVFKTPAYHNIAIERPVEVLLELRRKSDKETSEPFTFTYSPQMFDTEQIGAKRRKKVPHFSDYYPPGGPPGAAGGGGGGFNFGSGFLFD
# [1] = molecular target: T2, GST-Nv-NF-kB (Cys allele) (Nematostella vectensis, UniProt E5G601 2-411)
# T2 sequence: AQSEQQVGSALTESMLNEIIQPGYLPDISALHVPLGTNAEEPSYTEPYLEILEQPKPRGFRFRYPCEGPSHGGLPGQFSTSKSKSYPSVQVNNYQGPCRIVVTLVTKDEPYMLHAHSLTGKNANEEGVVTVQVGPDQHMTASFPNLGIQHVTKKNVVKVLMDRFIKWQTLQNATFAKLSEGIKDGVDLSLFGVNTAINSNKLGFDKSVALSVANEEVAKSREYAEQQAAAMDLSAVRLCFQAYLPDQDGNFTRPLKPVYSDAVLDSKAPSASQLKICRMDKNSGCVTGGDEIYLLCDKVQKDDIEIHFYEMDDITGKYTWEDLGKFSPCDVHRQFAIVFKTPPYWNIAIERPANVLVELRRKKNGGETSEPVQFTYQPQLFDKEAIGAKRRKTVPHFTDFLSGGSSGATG
# [2] = molecular target: T3, GST-Nv-NF-kB (Ser allele) (Nematostella vectensis, UniProt A7UNT2 2-411)
# T3 sequence: T2 sequence with Q21R, C66S, S207N, E215Q, V217A, E225K, A268E, D399E
# GST-Dm-Relish = molecular target: T4, GST-Dm-Relish (Drosophila melanogaster, UniProt Q94527 99-473)
# T4 sequence: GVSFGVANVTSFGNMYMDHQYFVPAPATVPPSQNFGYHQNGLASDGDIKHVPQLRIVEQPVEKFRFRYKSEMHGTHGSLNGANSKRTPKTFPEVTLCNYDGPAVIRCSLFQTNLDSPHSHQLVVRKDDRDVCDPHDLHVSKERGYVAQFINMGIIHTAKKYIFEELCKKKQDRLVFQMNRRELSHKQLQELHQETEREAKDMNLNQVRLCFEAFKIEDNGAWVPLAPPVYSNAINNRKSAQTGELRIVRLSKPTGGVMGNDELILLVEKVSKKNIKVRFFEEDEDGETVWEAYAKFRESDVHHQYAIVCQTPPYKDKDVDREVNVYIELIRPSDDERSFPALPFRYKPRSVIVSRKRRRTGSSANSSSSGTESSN
# GST-Aq-NF-kB = molecular target: T5, GST-Aq-NF-kB (Amphimedon queenslandica, UniProt A9Y5G7 2-389)
# T5 sequence: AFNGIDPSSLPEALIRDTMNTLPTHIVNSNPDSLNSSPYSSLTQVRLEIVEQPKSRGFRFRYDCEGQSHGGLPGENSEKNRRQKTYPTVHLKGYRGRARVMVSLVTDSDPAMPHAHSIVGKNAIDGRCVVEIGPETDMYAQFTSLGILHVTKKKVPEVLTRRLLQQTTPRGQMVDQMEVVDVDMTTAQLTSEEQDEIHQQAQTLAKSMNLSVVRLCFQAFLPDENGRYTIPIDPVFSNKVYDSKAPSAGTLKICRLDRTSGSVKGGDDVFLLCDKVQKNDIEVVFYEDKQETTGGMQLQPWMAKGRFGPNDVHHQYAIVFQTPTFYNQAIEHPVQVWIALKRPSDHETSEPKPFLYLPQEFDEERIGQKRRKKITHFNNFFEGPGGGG
# GST-Co-NF-kB = molecular target: T6, GST-Co-NF-kB (Capsaspora owczarzaki, UniProt F1ARL5 200-546)
# T6 sequence: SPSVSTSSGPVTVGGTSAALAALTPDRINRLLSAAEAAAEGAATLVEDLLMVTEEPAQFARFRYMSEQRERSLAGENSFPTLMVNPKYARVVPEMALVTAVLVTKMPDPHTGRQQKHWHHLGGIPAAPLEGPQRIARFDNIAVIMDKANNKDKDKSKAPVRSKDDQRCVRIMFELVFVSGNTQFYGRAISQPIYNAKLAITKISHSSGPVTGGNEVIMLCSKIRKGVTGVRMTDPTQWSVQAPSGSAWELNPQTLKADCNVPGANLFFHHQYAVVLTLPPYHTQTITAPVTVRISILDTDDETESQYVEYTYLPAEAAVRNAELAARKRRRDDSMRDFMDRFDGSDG
Sequence,binding signal (GST-Ap-NF-kB RHD) [z-score],binding signal [1] [z-score],binding signal [2] [z-score],binding signal (GST-Dm-Relish) [z-score],binding signal (GST-Aq-NF-kB) [z-score],binding signal (GST-Co-NF-kB) [z-score]
CCGATTAACATCAATAAAGTCCCTGATGTTAATCGGGTCTTGATTCGCTTGACGCTGCTG,5.45,7.06,7.32,6.49,5.67,–
CCGATTAACATCAGGGAAGGACCTGATGTTAATCGGGTCTTGATTCGCTTGACGCTGCTG,1.78,2.28,1.09,4.44,3.91,–
CCGATTAACATCACGGTAATCCCTGATGTTAATCGGGTCTTGATTCGCTTGACGCTGCTG,4.31,1.91,1.84,5.6,4.77,–
CCGATTAACATCAACCAATCCCCTGATGTTAATCGGGTCTTGATTCGCTTGACGCTGCTG,5.19,5.28,6.6,2.29,3.86,2.16
CCGATTAACATCAGGGGAACATATGATGTTAATCGGGTCTTGATTCGCTTGACGCTGCTG,5.1,5.89,6.74,4.08,5.59,7.58
CCGATTAACATCAGGTAATTACCTGATGTTAATCGGGTCTTGATTCGCTTGACGCTGCTG,2.06,4.18,5.28,5.43,5.11,–
CCGATTAACATCATGCCCGGGAATGATGTTAATCGGGTCTTGATTCGCTTGACGCTGCTG,1.55,1.27,–,–,2.72,3.51
CCGATTAACATCATGGAGGGAGGTGATGTTAATCGGGTCTTGATTCGCTTGACGCTGCTG,1.29,1.62,–,–,1.34,1.14
CCGATTAACATCAACTTTCCCAGTGATGTTAATCGGGTCTTGATTCGCTTGACGCTGCTG,1.05,2,–,–,3.06,3.84
CCGATTAACATCAAAAAATTACCTGATGTTAATCGGGTCTTGATTCGCTTGACGCTGCTG,2.19,4.07,6.92,6.23,3.3,–
CCGATTAACATCACATACCCCCCTGATGTTAATCGGGTCTTGATTCGCTTGACGCTGCTG,4.69,3.25,3.69,3.92,3.91,3.97
CCGATTAACATCAGGGGAACCTATGATGTTAATCGGGTCTTGATTCGCTTGACGCTGCTG,6.11,6.27,7.41,4.09,4.46,5.66
CCGATTAACATCAACGTTTTCCCTGATGTTAATCGGGTCTTGATTCGCTTGACGCTGCTG,3.04,4.61,6.7,1.51,3.21,4.29
